This passage reports inhibition results from PubChem BioAssay.

Test [1] deals with Nuclear receptor coactivator 3 (Homo sapiens) (UniProt Q9Y6Q9). As to the kind of experiment: NCOA3 GAL4-fusion reporter inhibition – cell-based, luminescence, quadruplicate, confirmation (AID 588792;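 active means mean inhibition over 43.08%, the solvent-only control mean plus 3 SD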;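 further: 0% = DMSO treated cells and 100% = gossypol at 36 µM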). The following applies: HEK293 GAL4-SRC3 luciferase reporter, at 3.6 µM, stronger effect = higher value. A general note: Reporter assays use an easily measured gene product as a stand-in for the process of interest.
Nuclear receptor coactivator 3 (Homo sapiens), sequence (Q9Y6Q9 whole entry, looked up, the tested form may be a part): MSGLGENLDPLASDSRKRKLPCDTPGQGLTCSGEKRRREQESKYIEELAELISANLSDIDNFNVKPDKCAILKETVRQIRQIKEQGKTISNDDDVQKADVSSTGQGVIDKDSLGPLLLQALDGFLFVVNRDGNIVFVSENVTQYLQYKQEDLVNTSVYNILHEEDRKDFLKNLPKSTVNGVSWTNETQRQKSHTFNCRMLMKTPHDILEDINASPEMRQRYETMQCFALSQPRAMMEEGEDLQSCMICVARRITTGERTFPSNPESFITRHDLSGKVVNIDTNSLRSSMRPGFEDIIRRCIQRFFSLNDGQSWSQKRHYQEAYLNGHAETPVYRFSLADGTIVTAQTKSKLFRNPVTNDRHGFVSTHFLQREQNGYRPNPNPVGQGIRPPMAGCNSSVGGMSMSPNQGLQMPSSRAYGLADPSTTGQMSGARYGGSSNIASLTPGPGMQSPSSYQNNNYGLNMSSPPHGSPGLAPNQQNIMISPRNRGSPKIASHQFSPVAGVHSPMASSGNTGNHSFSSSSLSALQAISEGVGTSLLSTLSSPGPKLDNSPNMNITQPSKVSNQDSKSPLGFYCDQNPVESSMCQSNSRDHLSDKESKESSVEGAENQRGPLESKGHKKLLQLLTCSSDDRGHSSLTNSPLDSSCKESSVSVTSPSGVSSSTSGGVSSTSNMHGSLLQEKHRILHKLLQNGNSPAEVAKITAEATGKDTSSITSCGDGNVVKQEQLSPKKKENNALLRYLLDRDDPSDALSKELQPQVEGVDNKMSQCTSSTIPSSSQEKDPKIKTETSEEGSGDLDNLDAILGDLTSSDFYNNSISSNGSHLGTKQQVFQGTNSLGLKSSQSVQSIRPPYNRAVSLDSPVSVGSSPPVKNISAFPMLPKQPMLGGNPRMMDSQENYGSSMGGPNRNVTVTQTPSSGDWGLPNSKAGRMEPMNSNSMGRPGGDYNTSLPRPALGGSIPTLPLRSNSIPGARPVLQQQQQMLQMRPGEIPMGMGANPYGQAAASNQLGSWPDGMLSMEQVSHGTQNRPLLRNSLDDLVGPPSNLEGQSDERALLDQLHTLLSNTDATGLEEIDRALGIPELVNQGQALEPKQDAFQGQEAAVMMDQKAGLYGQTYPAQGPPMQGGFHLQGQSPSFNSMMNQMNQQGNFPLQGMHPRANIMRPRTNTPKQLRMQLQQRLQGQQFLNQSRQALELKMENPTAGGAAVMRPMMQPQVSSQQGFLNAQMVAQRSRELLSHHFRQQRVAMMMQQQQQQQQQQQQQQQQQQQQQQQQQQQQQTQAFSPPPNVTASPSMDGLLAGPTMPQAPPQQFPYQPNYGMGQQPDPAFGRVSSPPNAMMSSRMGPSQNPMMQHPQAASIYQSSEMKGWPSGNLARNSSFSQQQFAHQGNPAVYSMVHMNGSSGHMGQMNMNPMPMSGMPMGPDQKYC

The test system of test [2] is transactivating tegument protein VP16 (Human herpesvirus 1), Gal4-VP16 luciferase reporter. As to the kind of experiment: repression of VP16-driven luciferase reporter – cell-based, luminescence, high throughput, counter-screen for SRC3 inhibitor project (AID 588794; in the data active means inhibition above about 30%). The following applies: mammalian cells, at 3.6 µM, stronger effect = higher value.
For test [3], the target named is Nuclear receptor coactivator 1 (Homo sapiens) (UniProt Q15788). As to the kind of experiment: NCOA1 GAL4-fusion reporter inhibition – cell-based, luminescence, quadruplicate, confirmation (AID 588820;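 active means mean inhibition above 46.68%, the untreated control wells mean plus 3 SD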;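 further: 0% = DMSO wells and 100% = gossypol 36 µM treated wells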). As to conditions: HEK293 GAL4-SRC1 luciferase reporter, at 3.6 µM, stronger effect = higher value.
Nuclear receptor coactivator 1 (Homo sapiens), sequence (Q15788 whole entry, looked up, the tested form may be a part): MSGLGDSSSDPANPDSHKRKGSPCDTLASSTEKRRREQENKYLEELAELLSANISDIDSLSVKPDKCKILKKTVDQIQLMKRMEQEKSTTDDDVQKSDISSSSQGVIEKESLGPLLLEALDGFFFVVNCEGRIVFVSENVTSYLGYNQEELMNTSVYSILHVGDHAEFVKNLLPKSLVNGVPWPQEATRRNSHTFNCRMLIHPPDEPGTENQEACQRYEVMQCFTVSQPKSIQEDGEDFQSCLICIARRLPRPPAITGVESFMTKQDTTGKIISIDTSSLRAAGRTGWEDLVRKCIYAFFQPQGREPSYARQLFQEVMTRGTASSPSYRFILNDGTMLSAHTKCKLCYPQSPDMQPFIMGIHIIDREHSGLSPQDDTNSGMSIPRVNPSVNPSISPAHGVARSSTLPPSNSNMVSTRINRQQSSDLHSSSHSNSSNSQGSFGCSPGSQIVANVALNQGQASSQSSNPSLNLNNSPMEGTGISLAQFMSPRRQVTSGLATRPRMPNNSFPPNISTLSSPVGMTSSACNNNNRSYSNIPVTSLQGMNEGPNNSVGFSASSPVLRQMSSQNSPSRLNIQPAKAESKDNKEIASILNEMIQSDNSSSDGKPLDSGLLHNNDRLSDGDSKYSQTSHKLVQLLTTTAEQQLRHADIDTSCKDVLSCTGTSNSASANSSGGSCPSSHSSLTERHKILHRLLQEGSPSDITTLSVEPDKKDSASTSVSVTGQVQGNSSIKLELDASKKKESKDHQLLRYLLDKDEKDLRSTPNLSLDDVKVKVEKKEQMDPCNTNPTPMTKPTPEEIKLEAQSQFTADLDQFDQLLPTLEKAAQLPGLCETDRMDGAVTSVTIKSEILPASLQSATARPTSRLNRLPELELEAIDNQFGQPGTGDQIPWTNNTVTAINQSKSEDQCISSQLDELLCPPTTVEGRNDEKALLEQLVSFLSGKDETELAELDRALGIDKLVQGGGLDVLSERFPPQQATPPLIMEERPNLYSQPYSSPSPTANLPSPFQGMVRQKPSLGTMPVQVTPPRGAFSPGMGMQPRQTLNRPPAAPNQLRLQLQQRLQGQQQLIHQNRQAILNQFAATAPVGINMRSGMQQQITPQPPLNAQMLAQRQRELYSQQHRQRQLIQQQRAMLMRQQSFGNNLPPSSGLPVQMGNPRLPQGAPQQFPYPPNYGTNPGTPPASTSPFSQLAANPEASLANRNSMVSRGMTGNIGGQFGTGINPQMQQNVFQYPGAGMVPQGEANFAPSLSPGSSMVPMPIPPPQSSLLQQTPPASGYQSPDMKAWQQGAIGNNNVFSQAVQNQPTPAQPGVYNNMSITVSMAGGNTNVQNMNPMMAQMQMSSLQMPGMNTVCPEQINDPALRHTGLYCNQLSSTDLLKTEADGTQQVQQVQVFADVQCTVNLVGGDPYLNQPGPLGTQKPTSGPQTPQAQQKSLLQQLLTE
Test [4] can be described thus: repression of VP16-driven luciferase reporter – cell-based, luminescence, high throughput, counter-screen for SRC1 inhibitor project (AID 588824). The following applies: cell-based VP16 transactivation luciferase luminescence; at 3.6 µM; stronger effect = higher value.
The nature of test [5]: StAR promoter reporter inhibitors, counter-screen for LRH-1 inverse agonist project, cell-based, luminescence, high throughput (AID 651611; in the data active means inhibition above about 28%). As to conditions: StAR promoter luciferase reporter counterscreen, at 3.6 µM, stronger effect = higher value. In general terms: The purpose of a counterscreen is to sort out artefacts and off-target activity.
In test [6] the target is Nuclear receptor subfamily 5 group A member 2 (Homo sapiens) (UniProt O00482). As to the kind of experiment: NR5A2 activity suppression in reporter cells – cell-based, luminescence, confirmation (AID 651613; in the data active means inhibition above about 42%;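 further: HEK293T cells co-transfected with LRH-1 and StAR promoter luciferase reporter; 0% = vehicle wells and 100% = parental cells lacking receptor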). The following applies: cell-based LRH-1 luciferase reporter, inverse agonism; at 3.6 µM; stronger effect = higher value.
Nuclear receptor subfamily 5 group A member 2 (Homo sapiens), sequence (O00482 whole entry, looked up): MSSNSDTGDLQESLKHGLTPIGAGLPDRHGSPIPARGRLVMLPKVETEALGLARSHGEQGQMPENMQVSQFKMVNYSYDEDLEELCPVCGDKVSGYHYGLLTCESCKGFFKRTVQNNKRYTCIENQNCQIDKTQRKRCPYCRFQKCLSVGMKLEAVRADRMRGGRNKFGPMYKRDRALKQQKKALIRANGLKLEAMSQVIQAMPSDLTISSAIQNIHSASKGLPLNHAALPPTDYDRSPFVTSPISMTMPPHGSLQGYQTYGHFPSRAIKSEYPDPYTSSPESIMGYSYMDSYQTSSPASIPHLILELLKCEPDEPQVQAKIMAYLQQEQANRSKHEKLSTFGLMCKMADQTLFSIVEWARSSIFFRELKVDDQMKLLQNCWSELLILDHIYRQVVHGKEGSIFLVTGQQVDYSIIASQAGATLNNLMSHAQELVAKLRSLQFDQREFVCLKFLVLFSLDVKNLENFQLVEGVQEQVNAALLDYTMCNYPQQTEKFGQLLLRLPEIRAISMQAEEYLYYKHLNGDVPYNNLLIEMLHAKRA
For test [7], the target named is Steroidogenic factor 1 (Homo sapiens) (UniProt Q13285). Nature of the test: inverse agonism at SF1 nuclear receptor – cell-based, luminescence, high throughput, counter-screen for LRH-1 inverse agonist project (AID 651614; in the data active means inhibition above about 44%;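 further: cells cotransfected with StAR promoter reporter and SF1 expression vector; 0% = vehicle on cells with receptor and 100% = vehicle on cells lacking receptor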). As to conditions: cell-based SF1 luciferase reporter, at 3.6 µM, stronger effect = higher value.
Steroidogenic factor 1 (Homo sapiens), sequence (Q13285 whole entry, looked up, the tested form may be a part): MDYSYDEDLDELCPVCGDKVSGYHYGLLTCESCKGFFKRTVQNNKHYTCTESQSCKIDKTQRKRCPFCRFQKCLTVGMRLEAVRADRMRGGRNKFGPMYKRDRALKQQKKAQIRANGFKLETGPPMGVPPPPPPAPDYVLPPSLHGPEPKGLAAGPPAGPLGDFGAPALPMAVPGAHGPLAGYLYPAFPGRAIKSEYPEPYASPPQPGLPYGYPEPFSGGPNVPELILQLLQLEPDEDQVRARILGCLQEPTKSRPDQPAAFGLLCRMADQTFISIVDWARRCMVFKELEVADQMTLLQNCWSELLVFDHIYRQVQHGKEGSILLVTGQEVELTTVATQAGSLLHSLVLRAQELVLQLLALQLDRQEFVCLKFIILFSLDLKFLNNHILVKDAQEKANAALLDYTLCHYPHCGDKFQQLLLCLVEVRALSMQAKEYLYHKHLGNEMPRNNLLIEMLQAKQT
A short description of test [8]: compounds suppressing VP16-driven luciferase signal – cell-based, luminescence, high throughput, counter-screen for LRH-1 inverse agonist project (AID 651615; in the data active means inhibition above about 33%). The following applies: Gal4-VP16 luciferase reporter cells, at 3.6 µM, stronger effect = higher value.

A word on the inhibition: it is the drop in the measured response relative to a control, in per cent.

Values without a mark were called inactive. Calls of active or inactive are those of the source. Unless noted, no stated cut-off is given here; in the data, active means inhibition above about 25%; inactive means the rest.

Take `O=c1c2ccccc2sc2ccc(C#CC3(O)CCCCC3)cc12`: the inhibition in test [1] was 87.4% (active); in test [2], 84.4% (active); in test [3] it was 76.2% (active); in test [4], 75% (active); in test [5], 84.3% (active); in test [6] it was 56% (active). For the same compound, the inhibition in test [7] is 76.5% (active); in test [8], 71.2% (active).
`O=C1NC(=O)C(c2ccc(F)cc2)N1` (centres undefined): the inhibition in test [1] is 3.02%; in test [2], -3.31%; in test [3], -2.47%; in test [4], -5.94%; in test [5], 11%; in test [6], 8.89%. The inhibition in test [7] is 2.89%; in test [8], 4.11%.
For the compound `CCC(C)(C)c1ccc(OCCCC[n+]2cccc(C)c2C)c(C(C)(C)CC)c1`, the inhibition in test [1] is 56.1% (active); in test [2], 72.2% (active); in test [3], 43.5%; in test [4] it was 71% (active); in test [5], 58% (active); in test [6], 88.1% (active). Besides, the inhibition was 85.2% (active) in test [7] and 80.9% (active) in test [8].
With `Cc1cc(/C=c2/sc3nc4ccccc4n3c2=O)c(C)n1-c1ccccn1`, the inhibition was 89.7% (active) in test [1]; 87.8% (active) in test [2]; 82.9% (active) in test [3]; 81.6% (active) in test [4]; 86.4% (active) in test [5]; 84.2% (active) in test [6]. For the same compound, the inhibition was 87.4% (active) in test [7] and 78.8% (active) in test [8].
`O=C(NCc1ccccc1)c1cccc(NC(=O)c2ccco2)c1`: the inhibition in test [1] was 18.4%; in test [2], 50.7% (active); in test [3], 26.9%; in test [4] it was 48.9% (active); in test [5], 35.5% (active); in test [6], 51.6% (active). Also, the inhibition in test [7] was 51.1% (active); in test [8] it was 68.5% (active).
In the case of `Nc1ncn([C@@H]2O[C@H](CO)[C@@H](O)[C@H]2O)c(=O)n1`, the inhibition in test [1] is 76.7% (active); in test [2], 57.1% (active); in test [3], -17.7%; in test [4] it was 45.7% (active); in test [5] it was 69.6% (active); in test [6], 90.2% (active). In addition, the inhibition was 82.3% (active) in test [7] and 80.9% (active) in test [8].
For `CC(=O)N(/N=C1\Sc2ccccc2C1=O)c1ccc(C)cc1C`, the inhibition in test [1] is 54.1% (active); in test [2], 37.7% (active); in test [3], 2.03%; in test [4], 25.4% (active); in test [5], -1.06%; in test [6], 11.9%. Besides, the inhibition in test [7] is 48.8% (active); in test [8], -16.6%.
With `NC1=C(Br)C(=O)c2ncccc2C1=O`, the inhibition in test [1] is 72.1% (active); in test [2], 60.8% (active); in test [3] it was 49.1% (active); in test [4] it was 54.8% (active); in test [5], 70.9% (active); in test [6], 92.9% (active). For the same compound, the inhibition was 84.3% (active) in test [7] and 79.3% (active) in test [8].
With `CCN(CC)c1ccc(/C=C/c2ccc3ccc(OC)cc3[n+]2CC)cc1`, the inhibition is 50.1% (active) in test [1]; 74.8% (active) in test [2]; 42.6% in test [3]; 74.5% (active) in test [4]; 67.8% (active) in test [5]; 96.4% (active) in test [6]. In addition, the inhibition in test [7] was 90.8% (active); in test [8], 84.1% (active).
Consider `COc1ccc(CCNc2ncnc3c2oc2ccccc23)cc1OC`, for which the inhibition is 15.8% in test [1]; 34.9% (active) in test [2]; 2.85% in test [3]; 32.5% (active) in test [4]; 34.5% (active) in test [5]; 51.8% (active) in test [6]. In addition, the inhibition in test [7] was 58.1% (active); in test [8], 55.6% (active).
Turning to `Cc1c(C)c2cccnc2c2ncccc12`, the inhibition in test [1] was 88.2% (active); in test [2], 65.7% (active); in test [3], 72.8% (active); in test [4], 65.7% (active); in test [5], 89.9% (active); in test [6], 108% (active). For the same compound, the figures for the inhibition in test [7] and in test [8] were 91.9% (active) and 64.1% (active), respectively.
In the case of `CCC(NC(=O)Nc1nnc(C(F)(F)F)s1)(C(F)(F)F)C(F)(F)F`, the inhibition in test [1] was 60.7% (active); in test [2], 82% (active); in test [3] it was 50.1% (active); in test [4], 85.6% (active); in test [5], 79.3% (active); in test [6], 103% (active). Besides, the inhibition is 90.6% (active) in test [7] and 90.5% (active) in test [8].
Regarding `OCC1OC(n2cnc3c(NCc4ccco4)ncnc32)C(O)C1O` (centres undefined), the inhibition is 71.1% (active) in test [1]; 53.4% (active) in test [2]; 33.5% in test [3]; 48.7% (active) in test [4]; 65.1% (active) in test [5]; 60.3% (active) in test [6]. Besides, the inhibition in test [7] is 85.7% (active); in test [8], 67.7% (active).
Consider `COc1cc(C2c3cc4c(cc3C(OC3OC5COC(c6cccs6)OC5C(O)C3O)C3COC(=O)C23)OCO4)cc(OC)c1O` (centres undefined), for which the inhibition in test [1] was 72.2% (active); in test [2], -8.11%; in test [3] it was 26%; in test [4], -26.7%; in test [5] it was 73.9% (active); in test [6] it was 82.6% (active). For the same compound, the inhibition in test [7] was 54.5% (active); in test [8], -36.1%.
For the compound `COc1ccc2cc3cc(C(=O)Nc4cc(OC)c(OC)c(OC)c4)oc3nc2c1`, the inhibition in test [1] was 37.1%; in test [2] it was 33.5% (active); in test [3], 9.93%; in test [4] it was 46.1% (active); in test [5] it was 71% (active); in test [6], 55.1% (active). For the same compound, the inhibition is 74.7% (active) in test [7] and 56.5% (active) in test [8].
`CCCCCC[n+]1ccccc1/C=C/c1ccc(N(C)C)cc1`: the inhibition was 89.5% (active) in test [1]; 88.2% (active) in test [2]; 64% (active) in test [3]; 86.2% (active) in test [4]; 81.5% (active) in test [5]; 110% (active) in test [6]. The inhibition in test [7] is 94.8% (active); in test [8], 94.7% (active).
With `CCC(C)n1ncn(-c2ccc(N3CCN(c4ccc(O)cc4)CC3)cc2)c1=O` (centres undefined), the inhibition in test [1] was 32.4%; in test [2] it was 51.9% (active); in test [3], 20.6%; in test [4], 54.8% (active); in test [5], 63.1% (active); in test [6] it was 76.7% (active). Further, the results for the inhibition in test [7] and in test [8] were 70.8% (active) and 73.1% (active), respectively.
Regarding `COc1ccc(/C=C/c2cc(-c3ccc(C)cc3)o[n+]2C)cc1`, the inhibition in test [1] is 65.6% (active); in test [2], 74.6% (active); in test [3], 56.2% (active); in test [4] it was 71.5% (active); in test [5], 62.3% (active); in test [6], 98.9% (active). In addition, the inhibition in test [7] was 89.8% (active); in test [8], 83.6% (active).
